Compound activity from PubChem.
Only a selection was taken, and hits are over-represented in it overall.
Mac1 fbg enh – increases human CD11b/CD18 adhesion to fibrinogen; P05107+P11215; K562 CD11b/CD18 adhesion to fibrinogen, ATPlite luminescence; activation, % at 10 µM; 93,000 tested, 0.07% active;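 active means 10 µM primary screen giving 50% or more activity, confirmed by 40% or more on retest at that dose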
D1 mod – D1 dopamine receptor (human) allosteric modulation | P21728 | HEK293 D1, CRE-luciferase, dopamine EC30 potentiation; actives deviate in either direction | B-score at 10 µM | 58,000 tested, 5.9% active;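 active means luminescence count or its row- and column-corrected plate score outside the 99.7% band of the plate's sample wells, on either side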
PTK2B oligo ant – blocks oligomerization of human Pyk2 in cells; Q14289; Q293 cells, Pyk2 FERM NanoBiT luminescence; active compounds read low; z-score (the deposit names both 25 µM and 10 µM); 99,000 tested, 0.83% active;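 active means Z-score of -3 or lower, scaled per plate to the spread of control and sample wells; inactive means z-score above -3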;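 further: negative z-score means lost luminescence so less FERM oligomerization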
CD11b adhes inh – blocks human CD11b/CD18 adhesion to fibrinogen | P05107+P11215 | K562 CD11b/CD18 adhesion to fibrinogen, ATPlite luminescence; Mn2+ added to activate the integrin | inhibition, % at 10 µM | 93,000 tested, 0.54% active;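 active means primary inhibition of 50% or more at 10 µM, then 40% or more on retest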
FAK inh – FAK (human) kinase inhibition; Q05397; biochemical FAK kinase activity assay; inhibition, %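 (tested at 7 µM)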; 97,000 tested, 0.84% active; AID 727; in the data active means inhibition above about 19%;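 further: 0% = DMSO and 100% = reference compound high control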
hDAT+cocaine – changed human dopamine transporter uptake under cocaine IC80. LLC-PK1 hDAT cells, [14C]-dopamine uptake with cocaine IC80; actives deviate in either direction. B-score at 10 µM. 110,000 tested, 1.3% active;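 active means Z score or B-score, a plate-position-corrected score, falls beyond the plate's 99.7% confidence bounds, in either direction; inactive means both scores lie inside the 99.7% bounds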;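 further: scored against the spread of the other compound wells on the same plate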
Target sequence (Q01959 whole entry, looked up): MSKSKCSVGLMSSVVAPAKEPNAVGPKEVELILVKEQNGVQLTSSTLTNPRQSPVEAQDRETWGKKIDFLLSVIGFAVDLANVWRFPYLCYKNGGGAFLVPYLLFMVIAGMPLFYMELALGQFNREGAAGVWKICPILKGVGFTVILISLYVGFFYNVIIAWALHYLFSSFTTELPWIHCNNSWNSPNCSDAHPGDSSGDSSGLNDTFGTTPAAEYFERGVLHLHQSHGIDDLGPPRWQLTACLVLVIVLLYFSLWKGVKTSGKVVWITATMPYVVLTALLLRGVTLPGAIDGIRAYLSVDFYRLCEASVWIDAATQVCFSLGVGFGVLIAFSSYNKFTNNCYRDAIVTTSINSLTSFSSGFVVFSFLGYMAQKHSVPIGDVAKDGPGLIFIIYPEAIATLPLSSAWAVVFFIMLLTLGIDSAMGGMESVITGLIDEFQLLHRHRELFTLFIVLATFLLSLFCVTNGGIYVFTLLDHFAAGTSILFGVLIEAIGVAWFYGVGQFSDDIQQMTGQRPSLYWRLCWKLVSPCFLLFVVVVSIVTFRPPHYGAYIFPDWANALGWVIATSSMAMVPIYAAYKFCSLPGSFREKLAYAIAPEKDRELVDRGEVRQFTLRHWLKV
D1 mod confirm – confirmation of human D1 dopamine receptor allosteric modulators. 2,200 tested, 88% active. luminescence at 10 µM. AID 642. HEK293 D1 CRE-luciferase, dopamine EC30 potentiation; active compounds read high. shares compounds with D1 mod;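 active means luminescence in either of two replicates above the same-plate mean plus 3 SD of the low-dose dopamine control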
D1 ag no DA – activates D1 CRE-luciferase signal without dopamine present; HEK293 D1 CRE-luciferase, luminescence, no dopamine; active compounds read high; 1,900 tested, 0.8% active; shares compounds with D1 mod; luminescence at 10 µM; in the data active means luminescence above about 3900
Isoprot counter – isoproterenol response counter-screen activity for D1 modulators. calls only at 10 µM. AID 647. 2,200 tested, 63% active. shares compounds with D1 mod. HEK293 D1 CRE-luciferase, isoproterenol EC30 counter-screen;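 active means luminescence in either replicate above plate mean of wells with a partly effective reference agonist dose plus 3 SD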;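 further: isoproterenol raises cAMP through native beta-adrenoceptor Gs so signal bypasses D1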
An asterisk follows results filed as active.

O=C(NC(=S)Nc1ccc(S(=O)(=O)NC2CCCCC2)cc1)c1cccs1 was read as Mac1 fbg enh -6 and CD11b adhes inh 86.
`CNc1nc(Nc2ccc(C(C)=O)cc2)nc(OC(C(F)(F)F)C(F)(F)F)n1` gave Mac1 fbg enh -1, D1 mod 21*, PTK2B oligo ant -3.2*, CD11b adhes inh -4, FAK inh 8, hDAT+cocaine -5.9*, D1 mod confirm 17924*, D1 ag no DA 1544 and Isoprot counter active.
Screening Cc1noc(C)c1C(=O)Nc1nnc(-c2ccccc2)s1 returned Mac1 fbg enh 6, D1 mod -0.51, PTK2B oligo ant -1.1, CD11b adhes inh -12, FAK inh 8 and hDAT+cocaine 0.77.
For CCC(C)C(NC(=O)C1CCC(C)CC1)C(=O)NCc1ccccn1 (configuration not stated) the results were Mac1 fbg enh 4, PTK2B oligo ant 0.75, CD11b adhes inh 4, FAK inh -2 and hDAT+cocaine -0.33.
`COC(=O)c1ccccc1NC(=O)COc1ccc(S(=O)(=O)N2CCCC2)cc1C` gave Mac1 fbg enh 5, D1 mod 3.2*, PTK2B oligo ant -1.6, CD11b adhes inh 52, FAK inh 1, hDAT+cocaine 0.81, D1 mod confirm 5776*, D1 ag no DA 1512 and Isoprot counter inactive.
CCOc1ccc(S(=O)(=O)N(CC(=O)N/N=C/c2cccs2)c2ccc(C)cc2)cc1 was read as Mac1 fbg enh -1, PTK2B oligo ant -1.6, CD11b adhes inh -8, FAK inh 8 and hDAT+cocaine -0.027.
`CCOc1ccccc1NC(=O)Cn1nnc(C(=O)NCc2ccco2)c1N` gave D1 mod 0.0041, PTK2B oligo ant 0.36, FAK inh -2 and hDAT+cocaine -2.
For Cc1nc2ccccc2c2oc(C(=O)NCCN3CCN(C)CC3)cc12 the results were Mac1 fbg enh 2, D1 mod 2.6*, CD11b adhes inh -7, FAK inh -3, hDAT+cocaine 0.0018, D1 mod confirm 5656, D1 ag no DA 1600 and Isoprot counter inactive.
`Cc1c(C(=O)OCC(C)C)[nH]c2c1C(=O)CC(c1ccco1)C2` (configuration not stated) gave Mac1 fbg enh 6, D1 mod 5.8*, CD11b adhes inh 23, FAK inh 15, hDAT+cocaine -1.2, D1 mod confirm 12056*, D1 ag no DA 1616 and Isoprot counter inactive.
`COc1ccc(OC)c(NC2c3ncccc3C(=O)N2Cc2ccco2)c1` (configuration not stated) gave D1 mod 8.7*, PTK2B oligo ant -0.34, FAK inh -1, hDAT+cocaine -0.32, D1 mod confirm 11124* and Isoprot counter active.
`CCCC[C@@H]1CNC(=S)N1CCCC` gave hDAT+cocaine -0.72.
For c1ccc2c(c1)oc1c(Nc3ccc4c(c3)OCO4)ncnc12 the results were Mac1 fbg enh 0, D1 mod 3.1*, PTK2B oligo ant 0.74, CD11b adhes inh 16, FAK inh 3, hDAT+cocaine -0.82, D1 mod confirm 6592* and Isoprot counter active.
CC12CC(c3ccccc3O1)C(C(=O)N1CCOCC1)C(=O)N2 (configuration not stated) was read as Mac1 fbg enh 10, D1 mod 3.3*, PTK2B oligo ant -0.25, CD11b adhes inh 0, FAK inh 5, hDAT+cocaine -0.54, D1 mod confirm 4036, D1 ag no DA 1440 and Isoprot counter inactive.
`CCCc1[nH]nc2c1C(c1cc(OC)ccc1F)C(C#N)=C(N)O2` (configuration not stated) gave Mac1 fbg enh -4, D1 mod 8.2*, PTK2B oligo ant 0.32, CD11b adhes inh -5, FAK inh 18, hDAT+cocaine -0.048, D1 mod confirm 9940* and Isoprot counter active.
`COc1cc2c(cc1OC)C(C)N(C(=O)c1cc3n(n1)C(C(F)(F)F)CC(c1ccco1)N3)CC2` (configuration not stated) gave D1 mod 6*, PTK2B oligo ant 0.14, FAK inh 0, hDAT+cocaine 2.2, D1 mod confirm 12888*, D1 ag no DA 1708 and Isoprot counter active.
Screening CCOC(=O)c1c(NC(=O)CSc2nnc3c(Cl)cc(Cl)cn23)sc2c1CCC2 returned Mac1 fbg enh 24 and CD11b adhes inh 9.
O=C1c2ccccc2C(=O)N1Cc1ccco1 was read as Mac1 fbg enh -2, D1 mod 0.97, PTK2B oligo ant 0.27, CD11b adhes inh -1, FAK inh 1 and hDAT+cocaine 0.29.
For O=C(CN(C(=O)CSc1nnc(COc2ccccc2)o1)c1ccc(F)cc1)NC1CCCCC1 the results were Mac1 fbg enh 5, D1 mod 3.2*, PTK2B oligo ant 1.1, CD11b adhes inh -32, FAK inh -3, hDAT+cocaine -0.37, D1 mod confirm 5428, D1 ag no DA 1512 and Isoprot counter inactive.
Screening N#C/C(=C\c1ccc(-c2ccc([N+](=O)[O-])cc2Br)o1)C(=O)N1CCN(c2ccccc2)CC1 returned Mac1 fbg enh 43 and CD11b adhes inh -13.
N=c1ncn(Cc2ccccc2)c2nc(SCCOc3ccccc3)[nH]c12 was read as Mac1 fbg enh 8 and CD11b adhes inh -2.
COCCNC(=O)CSc1nc2ccc(N3CCOCC3)cc2c(=O)n1Cc1ccc(OC)cc1 was read as PTK2B oligo ant 0.8, FAK inh 8 and hDAT+cocaine -0.3.
`CCN(CC)S(=O)(=O)c1ccc(C(=O)OCC(=O)c2ccc3c(c2)NC(=O)CO3)cc1` gave PTK2B oligo ant 1.3, FAK inh 1 and hDAT+cocaine -0.64.
`CCOC(=O)c1ccc(-n2c(=S)sc3c(=O)[nH]c(C)nc32)cc1` gave Mac1 fbg enh -1, PTK2B oligo ant -2.1, CD11b adhes inh -2, FAK inh -2 and hDAT+cocaine -1.3.
For COc1ccc(CN2C(=O)c3cccnc3C2Nc2cc(Cl)ccc2OC)cc1 (configuration not stated) the results were Mac1 fbg enh 57, D1 mod 12*, PTK2B oligo ant -1.9, CD11b adhes inh -12, hDAT+cocaine -2.2, D1 mod confirm 26704*, D1 ag no DA 1696 and Isoprot counter active.
Cc1ccc(CNC(=O)C2CC3Cn4c(nc5cc6ccccc6cc54)C3N2C)o1 (configuration not stated) was read as hDAT+cocaine 1.
